# Data from ChEMBL document CHEMBL4513135, “CO-ADD screening of IQOG CSIS (Spain) compounds”.
# Results with a measured potency or affinity are listed apart.
# System: Cryptococcus neoformans
# Settings: Concentration 32 ug.mL-1; ASSAY_TEST Inhibition of Fungal Growth; detection method Resazurin; Absorption (OD600-OD570); plate type 384well; NBS; CORNING #3640
row,Structure (SMILES),Inhibition [%]
1,N#Cc1cc(C#N)c(NCCCC2CCN(Cc3ccccc3)CC2)nc1N,-57.65
2,Cl.ClCCCN1CCCC1,-0.84
3,Cn1cc(C=O)c2ccccc21,-4.31
4,CS(=O)(=O)O[C@H]1CC[C@H](OS(C)(=O)=O)CC1,-30.83
5,N#CC1(Br)C(=NBr)Oc2c(ccc3ccccc23)C1c1cccc([N+](=O)[O-])c1 (stereo not given),-69.53
6,O=C(N/N=C/c1cccc(Cl)c1)c1cc2ccccc2[nH]1,-2.87
7,O=C1OC(c2ccccc2)=NC1=Cc1ccc(Cl)cc1,-3.18
8,CSC1=NC2(CC2c2ccccc2)C(=O)N1C (stereo not given),-5.95
9,CC1CN(C)c2c(C#N)c(-c3ccccc3)c(C#N)c(=N)n21 (stereo not given),-66.3
10,CCOC(=O)C1=C(C)OC(N)=C(C#N)C1c1cccnc1 (stereo not given),-18.71
11,COc1ccccc1[C@H]1c2c(ccc3ccccc23)O/C(=N\Br)[C@@]1(Br)C#N,-5.55
12,CC(C)NNC(=O)Cc1c[nH]c2ccccc12,-1.92
13,CC(C)C(=O)N/N=C/c1c[nH]c2ccccc12,-5.03
14,Nc1c2c(nc3c1C(c1ccc([N+](=O)[O-])cc1)c1ccc4ccccc4c1O3)CCCC2 (stereo not given),-5.85
15,N#Cc1c(N)nc(Cl)c(C#N)c1-c1ccccc1,-2.34
16,O[C@H]1CC[C@H](NCc2ccccc2)CC1,-37.74
17,CCOC(=O)C1=C(C)OC(N)=C(C#N)C1c1ccc(OC)cc1 (stereo not given),-5.46
18,COc1ccc2c(c1)cc(CN(C)C)n2C,-1.62
19,Cc1ccc(/C=N/NC(=O)c2c[nH]c3ccccc23)cc1,-0.49
20,Cc1ccc(C=C2N=C(c3ccccc3)OC2=O)cc1,-5.42

row,Structure (SMILES),Inhibition [%]
1,N#Cc1cc2c(N)n[nH]c2nc1N,-4.92
2,O=Cc1c(-c2ccc(Br)cc2)nc2ccccn12,-4.41
3,C#CCN(C)c1nc(Sc2ccccc2)c(C#N)c(-c2ccccc2)c1C#N,-1.7
4,Cn1ccnc1C1c2ccc3cccnc3c2Oc2nc3c(c(N)c21)CCC3 (stereo not given),-104.91
5,C#CCNc1ncc(C#N)c(N)n1,-34.7
6,N#CC1=C(Cl)Oc2ccc3ccccc3c2C1c1ccccc1 (stereo not given),-4.84
7,C#CCN(C)Cc1cc2cc(OCCC3CCN(Cc4ccccc4)CC3)ccc2n1C.Cl,-83.46
8,O=C(O)C(=Cc1ccccc1)NC(=O)c1ccccc1,-6.77
9,COc1ccc2c(c1)cc(CN)n2C,-4.4
10,CCOC(=O)/C(C#N)=C\c1ccc([N+](=O)[O-])cc1,-3.2
11,CCOC(=O)c1cc2cc(O)ccc2n1C(=O)OC(C)(C)C,-9.8
12,Cn1c(CO)cc2cc(OCCCC3CCN(Cc4ccccc4)CC3)ccc21,-53.31
13,CCOC(=O)c1c[nH]c2ccc(OCc3ccccc3)cc12,-4.09
14,Cc1nc2c3cnn(-c4ccccc4)c3ncn2n1,-3.17
15,O=C(NN=Cc1c[nH]c2ccccc12)c1cccc2ccccc12,-3.56
16,O=C(N[C@H]1CC[C@H](O)CC1)c1ccccc1,-38.05
17,COc1nc(N)c(C#N)c(-c2ccccc2)c1C#N,-13.41
18,Cc1ccc2[nH]c(=O)c(C=O)cc2c1,4.75
19,COc1ccc2c(c1)cc(C(=O)O)n2C,-23.41
20,C#CCNc1nc(NCCCC2CCN(Cc3ccccc3)CC2)c(C#N)cc1C#N.Cl,-40.38
